According to PubChem BioAssay (EPA / NIEHS):
Results filed as inconclusive are left out. Active and inactive are the calls of the source. Rule for the calls: active = hit-call score of the fitted dose curve at least 0.9, where 1 is the maximum; inconclusive = response in the unintended direction; inactive = score below 0.9.

Target: Sodium channel protein type 1 subunit alpha (Rattus norvegicus) (UniProt P04774)
Experiment: NVS_IC_rNaCh_site2: NovaScreen (NVS) Ion Channel Assay for rat Sodium Channel, Site 2 (NaCh) (AID 2283322);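 note: hit means loss of radioligand binding signal relative to DMSO so AC50 marks displacement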
Method: NVS_IC_rNaCh_site2 is a biochemical, single-readout assay that uses extracted gene-proteins from Rat forebrain membranes in a tissue-based cell-free assay. Measurements were taken 1 hour after chemical dosing in a 48-well plate.NVS_IC_rNaCh_site2 is one of one assay component(s) measured or calculated from the NVS_IC_rNaCh_site2 assay. It is designed to make measurements of radioligand binding, a form of binding reporter, as detected with scintillation counting signals by Filter-based radiodetection technology.Data from the assay component NVS_IC_rNaCh_site2 was analyzed into 1 assay endpoint. This assay endpoint, NVS_IC_rNaCh_site2, was analyzed in the positive analysis fitting direction relative to DMSO as the negative control and baseline of activity. Using a type of binding reporter, loss-of-signal activity can be used to understand changes in the binding as they relate to the gene Scn1a. Furthermore, this assay endpoint can be referred to as a primary readout, because the performed assay has only produced 1 assay endpoint. To generalize the intended target to other relatable targets, this assay endpoint is annotated to the ion channel intended target family, where the subfamily is sodium channel.
Binding assays used specific radioligands (tritiated, iodinated) with non-radioactive competitive displacement ligands in agonist or antagonist protocols (as indicated) and various reference compounds and inhibitors to titrate specific binding to receptors and transporters. Most enzyme assays (CYPs, kinases, phosphatases, proteases, HDACs) used recombinant protein and specific substrates (fluorescence mostly, some colorimetric and radioactive) and inhibitors, followed by a biochemical separation of substrate and product. All assays for the biochemical HTS were initially run in duplicate at a single concentration (10 uM for CYP450 assays and 25 uM for all others). […] Each assay was run with positive and negative controls, and concurrent controls on every plate. The follow-up (secondary) screen tested active chemical-pairs in concentration series, as well as a few additional assays not tested in the primary screen, some selected negative inactives, and several cases re-run in the concentration series for confirmatory purposes.

SMILES | AC50 | outcome
CN(C)c1ccc(C(=C2C=CC(=[N+](C)C)C=C2)c2ccc(N(C)C)cc2)cc1 | 0.263 µM (active) | –
CC[C@H](NC(=O)c1cc(F)ccc1NS(=O)(=O)c1cccc2cccnc12)c1ccccc1 | – | inactive
CCCCCCCCCCCC[N+](C)(C)C | 13 µM (active) | –
COc1cccc([C@H](O)C2CCN(CCc3ccc(F)cc3)CC2)c1OC | 3.64 µM (active) | –
CCCCCCCCOC(=O)c1cc(O)c(O)c(O)c1 | 17.7 µM (active) | –
CC(O)CC(C)(C)O (stereo not given) | – | inactive
Cc1cc(F)ccc1-c1cc(N2CC[C@@H](O)[C@H]2CO)ncc1N(C)C(=O)C(C)(C)c1cc(C(F)(F)F)cc(C(F)(F)F)c1 | 5.99 µM (active) | –
CN(C)C(=O)C1(N2CCCCC2)CCN(CC[C@@]2(c3ccc(Cl)c(Cl)c3)CN(C(=O)c3ccccc3)CCO2)CC1 | 0.822 µM (active) | –
CCN(CC)C(=O)c1cc(S(=O)(=O)Cc2ccccc2)c(N2CCC(c3ccccc3)CC2)cc1N(CC)CCN(C)C | 0.419 µM (active) | –
c1ccc(C[n+]2cccc3ccccc32)cc1 | 10.7 µM (active) | –
COc1ccc2cc(S(=O)(=O)N[C@H](CC(=O)N[C@H](Cc3ccc(CN4[C@H](C)CCC[C@@H]4C)cc3)C(=O)N(C)C(C)C)c3ccc4c(c3)OCO4)ccc2c1 | 5.03 µM (active) | –
COc1cc(C(=O)NC2CCN(C)CC2)ccc1Nc1ncc2c(n1)N(C1CCCC1)CC(F)(F)C(=O)N2C | 2.03 µM (active) | –
NCc1cccc(C2CCN(C(=O)c3ccc(C#Cc4ccccc4F)o3)CC2)c1 | 2.68 µM (active) | –
Cc1occc1C(=O)Nc1ccc(C(=O)N2CCC(F)(F)/C(=C\C(=O)N3CCC(N4CCCCC4)CC3)c3ccccc32)cc1 | 4.89 µM (active) | –
Clc1cc(Cl)c2c(c1)N=C1CCCCCN1C2 | 6.64 µM (active) | –
NC(=O)c1nc(-c2cccc(-c3cc(F)ccc3OCC(F)(F)C(F)(F)F)c2)n[nH]1 | 0.574 µM (active) | –
O=C1c2ccccc2C(=O)N1CCc1noc(-c2ccc(CN3CCCCCC3)s2)n1 | 13.4 µM (active) | –
CCN(Cc1cccnc1)C(=O)c1cccc(Cl)c1[C@]1(C)C(=O)N(Cc2ccc(OC)cc2OC)c2ccc(Cl)cc21 | 17.5 µM (active) | –
CCOC(=O)O[C@H](C)OC(=O)c1ccc2c(c1)cc(C(=O)NC1CCN(C(C)C)CC1)n2Cc1cc(-c2ccc(Cl)s2)on1 | 9.62 µM (active) | –
CCCCCCCCN(C)CCCCCCCC | 11.8 µM (active) | –
